# Unmarked numbers belong to inactive results. Inconclusive results are not listed. Active and inactive are the calls of the source. Calls come from the whole dose curve; as a rule, active = well fitted curve in the direction sought with a large enough effect; inconclusive = small, poorly fitted or top-dose-only effect, or another doubt; inactive = no such curve, though single readings can be large; an effect the other way counts as inactive or inconclusive.
# Test system: not listed separately
# Experiment: Cellular Toxicity (caspase-3) Hek293 (AID 664);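 note: cells exposed to compound for 16 h at 37 °C before readout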
# Conditions: HEK293 caspase-3 activation, DMSO = 0%, 100 µM tamoxifen = 100%; series mostly up to 92.2 µM; caspase-3 activation: at the top concentration
# Summary of the method: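 Cells plated, 5 hr at 37 °C; compounds added; 16 hr at 37 °C; Caspase-Glo 3/7 reagent, 20 min RT; luminescence read. Activation expressed relative to DMSO and 100 uM tamoxifen, AC50 by Hill model.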
row,SMILES,caspase-3 activation
1,COc1cc([C@H]2Oc3cc([C@H]4Oc5cc(O)cc(O)c5C(=O)[C@@H]4O)ccc3O[C@@H]2CO)ccc1O,-0.58%
2,COc1ccc(C(=O)c2ccccc2)c(O)c1,-2.26%
3,C=C[C@H]1CN2CC[C@H]1C[C@@H]2[C@@H](O)c1ccnc2ccc(OC)cc12,1.49%
4,CCOc1ccccc1C(N)=O,-1%
5,Oc1c(Cl)cc(Cl)c(Cl)c1Cc1c(O)c(Cl)cc(Cl)c1Cl,19%
6,CCOc1ccc(NC(C)=O)cc1,-2.35%
7,NC(=O)c1ccccc1O,4.14%
8,COc1ccc(C(Cl)=C(c2ccc(OC)cc2)c2ccc(OC)cc2)cc1,10.9%
9,OC[C@H]1O[C@@H]2O[C@H]3[C@H](O)[C@@H](O)[C@@H](O[C@H]4[C@H](O)[C@@H](O)[C@@H](O[C@H]5[C@H](O)[C@@H](O)[C@@H](O[C@H]6[C@H](O)[C@@H](O)[C@@H](O[C@H]7[C@H](O)[C@@H](O)[C@@H](O[C@H]8[C@H](O)[C@@H](O)[C@@H](O[C@H]1[C@H](O)[C@H]2O)O[C@@H]8CO)O[C@@H]7CO)O[C@@H]6CO)O[C@@H]5CO)O[C@@H]4CO)O[C@@H]3CO,3.36%
10,CCCCC(CC)COC(=O)c1ccc(N(C)C)cc1 (stereo not drawn),4.88%
11,NCCNc1cccc2ccccc12,2.05%
12,O=C(O)c1ccc(S(=O)(=O)N(Cl)Cl)cc1,0.924%
13,CCCN(CCC)S(=O)(=O)c1ccc(C(=O)O)cc1,-0.722%
14,C/C=C/c1ccc(O)c(OC)c1,-0.435%

# Test system: not listed separately
# Experiment: Cellular Toxicity (caspase-3) NIH 3T3 (AID 666);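 note: caspase signal read after 16 h compound exposure; 0% = DMSO basal and 100% = 100 µM tamoxifen stimulation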
# Conditions: NIH 3T3 caspase-3 activation, apoptosis/toxicity, 0% DMSO, 100% is 100 µM tamoxifen; series mostly up to 92.2 µM; caspase-3 activation: at the top concentration
# Summary of the method: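 Luminescence from aminoluciferin released by caspase-3/7 cleavage of a peptide substrate served as read-out. Mouse fibroblast NIH 3T3 cells were exposed to compounds over a concentration range for 16 hours, and AC50 values came from standard Hill modelling.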
row,SMILES,caspase-3 activation
1,COc1ccc(C(=O)c2ccccc2)c(O)c1,-0.304%
2,Oc1ccc(Cl)cc1Cc1cc(Cl)ccc1O,-4.47%
3,C=C[C@H]1CN2CC[C@H]1C[C@@H]2[C@@H](O)c1ccnc2ccc(OC)cc12,-6.25%
4,CCOc1ccccc1C(N)=O,-0.58%
5,Oc1c(Cl)cc(Cl)c(Cl)c1Cc1c(O)c(Cl)cc(Cl)c1Cl,-4.8%
6,CCOc1ccc(NC(C)=O)cc1,-0.23%
7,NC(=O)c1ccccc1O,-1.73%
8,COc1ccc(C(Cl)=C(c2ccc(OC)cc2)c2ccc(OC)cc2)cc1,4.94%
9,OC[C@H]1O[C@@H]2O[C@H]3[C@H](O)[C@@H](O)[C@@H](O[C@H]4[C@H](O)[C@@H](O)[C@@H](O[C@H]5[C@H](O)[C@@H](O)[C@@H](O[C@H]6[C@H](O)[C@@H](O)[C@@H](O[C@H]7[C@H](O)[C@@H](O)[C@@H](O[C@H]8[C@H](O)[C@@H](O)[C@@H](O[C@H]1[C@H](O)[C@H]2O)O[C@@H]8CO)O[C@@H]7CO)O[C@@H]6CO)O[C@@H]5CO)O[C@@H]4CO)O[C@@H]3CO,-0.563%
10,CCCCC(CC)COC(=O)c1ccc(N(C)C)cc1 (stereo not drawn),-4.38%
11,NCCNc1cccc2ccccc12,-4.53%
12,O=C(O)c1ccc(S(=O)(=O)N(Cl)Cl)cc1,2.05%
13,CCCN(CCC)S(=O)(=O)c1ccc(C(=O)O)cc1,2.41%
14,C/C=C/c1ccc(O)c(OC)c1,-4.62%

# Target: Guanine nucleotide-binding protein G(i) subunit alpha-1 (Homo sapiens) (UniProt P63096)
# Sequence (P63096 whole entry, looked up): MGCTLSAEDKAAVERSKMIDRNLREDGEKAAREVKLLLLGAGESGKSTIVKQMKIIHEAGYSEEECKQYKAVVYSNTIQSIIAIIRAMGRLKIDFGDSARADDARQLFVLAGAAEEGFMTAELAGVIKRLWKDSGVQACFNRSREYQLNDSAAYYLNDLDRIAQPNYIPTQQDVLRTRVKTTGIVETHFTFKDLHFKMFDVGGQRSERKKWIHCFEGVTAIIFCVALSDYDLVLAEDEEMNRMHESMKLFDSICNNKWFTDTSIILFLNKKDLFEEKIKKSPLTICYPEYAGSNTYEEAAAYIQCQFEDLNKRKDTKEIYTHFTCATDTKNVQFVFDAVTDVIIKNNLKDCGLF
# Experiment: qHTS Assay for Inhibitors of RGS12 GoLoco Motif Activity (Green Fluorophore) (AID 879);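 note: 0% = labeled peptide with Gαi1 and full inhibition = labeled peptide alone without protein; negative values mean loss of peptide binding seen as reduced polarization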
# Conditions: Galphai1/FITC-RGS12 GoLoco peptide, fluorescence polarization; series mostly up to 57.1 µM; activity, negative = inhibition: at the top concentration
# Summary of the method: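 Fluorescence polarization assay: 50 nM Gαi1 with 10 nM FITC-labeled RGS12 GoLoco peptide in 10 mM Tris pH 7.5, 150 mM NaCl, 0.1 mM GDP, 0.05% NP40, 10 min at room temperature with compound.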
row,SMILES,"activity, negative = inhibition"
1,CN=C(N)NCCC[C@H](N)C(=O)O,0.119%
2,CN1CCC[C@@H]1CCO[C@](C)(c1ccccc1)c1ccc(Cl)cc1,-3.03%
3,NC(N)=NCc1cccc(I)c1,-12.6%
4,NS(=O)(=O)Cc1noc2ccccc12,-6%
5,CN(C)CCC[C@@]1(c2ccc(F)cc2)OCc2cc(C#N)ccc21,-18.4%
6,CC(C)(C)NC[C@H](O)COc1nsnc1N1CCOCC1,-5.26%

# Target: Cytochrome P450 2C9 (Homo sapiens) (UniProt P11712)
# Sequence (P11712 whole entry, looked up): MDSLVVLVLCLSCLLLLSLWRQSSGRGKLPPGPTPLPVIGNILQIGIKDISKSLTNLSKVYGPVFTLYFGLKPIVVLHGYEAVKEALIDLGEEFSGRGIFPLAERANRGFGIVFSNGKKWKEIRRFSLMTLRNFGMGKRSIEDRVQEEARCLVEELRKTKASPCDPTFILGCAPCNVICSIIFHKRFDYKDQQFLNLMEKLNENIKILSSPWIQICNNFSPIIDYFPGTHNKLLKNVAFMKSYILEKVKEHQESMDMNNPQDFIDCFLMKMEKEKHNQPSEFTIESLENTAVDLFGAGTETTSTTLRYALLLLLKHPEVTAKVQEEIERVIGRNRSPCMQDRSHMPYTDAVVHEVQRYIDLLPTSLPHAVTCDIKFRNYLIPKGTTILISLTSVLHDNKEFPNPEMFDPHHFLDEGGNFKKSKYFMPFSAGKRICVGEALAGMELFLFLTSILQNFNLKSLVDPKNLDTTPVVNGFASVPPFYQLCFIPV
# Experiment: qHTS Assay for Inhibitors and Substrates of Cytochrome P450 2C9 (AID 883); note: nearly all actives have a fitted effect of over 60% in size; note: potency is the fitted concentration of half-maximal effect; for activity change, negative = inhibition: % is set by controls: 0 for no effect and ±100 for the full control effect
# Conditions: recombinant CYP2C9, luciferin-H luminescence, 60 min; series mostly up to 25.6 µM; activity change, negative = inhibition: at the top concentration
# Procedure: NIH Molecular Libraries Screening Centers Network [MLSCN] NIH Chemical Genomics Center [NCGC] MLSCN Grant: None NCGC Assay Overview: The P450 gene superfamily is involved in the metabolism and clearance of xenobiotics. This assay used human CYP2C9 to measure the hydroxylation of deoxyluciferin (Luciferin-H; P450 Glo-Buffer) to luciferin. The luciferin is then measured by luminescence after the addition of a luciferase detection reagent. Luciferin-H concentration in the assay was equal to its Michaelis constant KM for CYP2C9. Inhibitors and some substrates limit the production of luciferin, and decrease measured luminescence.
# NCGC Assay Protocol Summary: Two uL of enzyme and substrate mix (final concentrations: 10nM CYP2C9, 100uM Luciferin-H, 25mM KPO4) were dispensed into a white, solid bottom 1536-well microtiter plate. 23nL of compound was transferred by a pin tool. The plate was incubated at 37C for 10 min. Two uL of an NADPH regeneration solution (Promega supplied reagent) was dispensed and the reaction was allowed to continue for 60 min at 37C. Then the reaction was stopped by reconstituted P450 Glo-Buffer. After another 20 min of incubation the plate was read on the ViewLux (Perkin Elmer) at 60 sec exposure and 2x2 binning. This protocol was carried out with Promega-Glo reagents and further information can be found at http://www.promega.com/tbs/tb325/tb325.pdf. Data were normalized to the to AC100 inhibition (57uM sulphaphenazole). Keywords: P450, CYP2C9, Luciferase, MLSMR, MLSCN, NIH Roadmap, qHTS, NCGC
SMILES,"activity change, negative = inhibition",Potency,outcome
COc1cc(N)c(Cl)cc1C(=O)NC1CCN(Cc2ccccc2)CC1,140%,–,–
O=C(CCCN1CC=C(n2c(=O)[nH]c3ccccc32)CC1)c1ccc(F)cc1,60.4%,–,–
O=C1C(=O)c2ccccc2C(O)=C1C1CCC(c2ccc(Cl)cc2)CC1 (stereo not drawn),–,2 µM (active),–
CN(C)CCC[C@@]1(c2ccc(F)cc2)OCc2cc(C#N)ccc21,–,3.16 µM (active),–
COc1cc(C(=O)NCc2ccc(OCCN(C)C)cc2)cc(OC)c1OC,–,–,inactive
COc1ccccc1N1CCN(CCCCNC(=O)c2ccc(-c3ccc(C(C)=O)cc3)cc2)CC1,-29.6% [at 57.1 µM],–,–

# Target: Cytochrome P450 3A4 (Homo sapiens) (UniProt P08684)
# Sequence (P08684 whole entry, looked up): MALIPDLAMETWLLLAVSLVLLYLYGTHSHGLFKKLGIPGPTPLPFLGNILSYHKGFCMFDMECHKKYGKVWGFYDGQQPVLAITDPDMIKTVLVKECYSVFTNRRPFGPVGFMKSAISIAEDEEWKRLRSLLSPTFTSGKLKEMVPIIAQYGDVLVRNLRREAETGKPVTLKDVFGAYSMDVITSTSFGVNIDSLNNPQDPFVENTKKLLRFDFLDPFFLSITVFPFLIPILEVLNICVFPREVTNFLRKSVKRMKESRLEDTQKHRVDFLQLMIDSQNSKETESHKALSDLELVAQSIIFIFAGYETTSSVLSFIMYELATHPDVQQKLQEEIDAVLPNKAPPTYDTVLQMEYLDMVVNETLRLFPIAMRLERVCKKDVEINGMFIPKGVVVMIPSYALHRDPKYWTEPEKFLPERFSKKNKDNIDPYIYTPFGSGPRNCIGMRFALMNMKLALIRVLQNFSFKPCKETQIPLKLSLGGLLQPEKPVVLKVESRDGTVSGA
# Experiment: qHTS Assay for Inhibitors and Substrates of Cytochrome P450 3A4 (AID 884); note: nearly all actives have a fitted effect of over 50% in size; note: potency is the fitted concentration of half-maximal effect; for activity change, negative = inhibition: % is set by controls: 0 for no effect and ±100 for the full control effect
# Conditions: recombinant CYP3A4, Luciferin-PPXE luminescence; series mostly up to 57.1 µM; activity change, negative = inhibition: at the top concentration
# Summary of the method: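 20 nM human CYP3A4 with 25 uM Luciferin-PPXE (at KM) in 200 mM KPO4, preincubated 10 min with compound; NADPH regeneration started a 60 min RT reaction. Luciferin detected by luminescence, normalized to 57 uM ketoconazole as full inhibition.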
SMILES,Potency,"activity change, negative = inhibition"
COc1cc(N)c(Cl)cc1C(=O)NC1CCN(Cc2ccccc2)CC1,12.6 µM (active),–
O=c1[nH]c(=O)n([C@H]2C[C@H](O)[C@@H](CO)O2)cc1F,–,-7.77%
COc1ccc(C(=O)c2ccccc2)c(O)c1,–,-24.7%
CCOc1ccccc1C(N)=O,–,-10.3%
O=C1C(O)=C(O)C(=O)C(O)=C1O,–,21.9%
COP(=O)(OC)OC(c1ccc(Cl)cc1)P(=O)(OC)OC (stereo not drawn),–,-16.6%
C[C@H]1[C@H]2CC[C@H]3[C@@H]4CC=C5C[C@@H](N(C)C)CC[C@]5(C)[C@H]4CC[C@]23CN1C,–,-4.29%
CN(C)CCOC(=O)C(c1ccccc1)C1(O)CCCC1 (stereo not drawn),–,-26.1%
NC(=O)c1ccccc1O,–,-0.49%
COc1ccc(C(Cl)=C(c2ccc(OC)cc2)c2ccc(OC)cc2)cc1,–,-18%
OC[C@H]1O[C@@H]2O[C@H]3[C@H](O)[C@@H](O)[C@@H](O[C@H]4[C@H](O)[C@@H](O)[C@@H](O[C@H]5[C@H](O)[C@@H](O)[C@@H](O[C@H]6[C@H](O)[C@@H](O)[C@@H](O[C@H]7[C@H](O)[C@@H](O)[C@@H](O[C@H]8[C@H](O)[C@@H](O)[C@@H](O[C@H]1[C@H](O)[C@H]2O)O[C@@H]8CO)O[C@@H]7CO)O[C@@H]6CO)O[C@@H]5CO)O[C@@H]4CO)O[C@@H]3CO,–,-17.9%
CC(=O)NO,–,-10.3%
CCOC(=O)[C@H](CCc1ccccc1)N[C@@H](C)C(=O)N1[C@H](C(=O)O)C[C@H]2CCCC[C@@H]21,–,-8.45%
CN(C)CCOC(c1ccc(Cl)cc1)c1ccccn1 (stereo not drawn),–,8.93%
Cc1ncc(CO)c(C=O)c1O,–,-1.06%
O=C1C(=O)c2ccccc2C(O)=C1C1CCC(c2ccc(Cl)cc2)CC1 (stereo not drawn),–,-29.2%
O=C(O)CCNC(=O)c1ccccc1,–,-4.47%
CN(C)CCC[C@@]1(c2ccc(F)cc2)OCc2cc(C#N)ccc21,–,5.63%
NCCNc1cccc2ccccc12,–,-19.3%
O=C(O)c1ccc(S(=O)(=O)N(Cl)Cl)cc1,–,-9.05%
CCCN(CCC)S(=O)(=O)c1ccc(C(=O)O)cc1,–,-8.77%
C/C=C/c1ccc(O)c(OC)c1,–,-37.4%
CCCCC(CC)CN1CN(CC(CC)CCCC)CC(C)(N)C1 (stereo not drawn),–,-22.8%
